Measured values published in PubChem BioAssay AID1159580 (chemical genetic matrix, 2015).
Values joined by “and” are separate entries in the source; they are usually repeats but may differ in a detail not shown here. Identical values can stand only once. The whole screen tested about 5,500 compounds, of which about 2,000 (36%) were called active. Another 18% or so got no clear call; they are omitted. Cut-off read from the data, not from the text of the source: active = normalized growth mostly below about 0.91 (no sharp cut-off); inconclusive = no clear call, values can overlap the other calls; inactive = mostly above about 0.92. Some of the results follow.

Assay: chemical genetic growth profiling, strain panel (AID 1159580);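 note: tested at 20 µM; growth read once vehicle control cultures reached saturation at 30 °C; 1 = growth at the plate median or of vehicle wells; lower values mean less growth of the strain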
Conditions: S. cerevisiae deletion strains, growth OD

Measured: normalized growth

CC1(C)O[C@@H]2CC3C4CCC5=CC(=O)C=C[C@]5(C)[C@@]4(F)[C@@H](O)C[C@]3(C)[C@]2(C(=O)CO)O1 (some centres not stated)
inactive: locus YAL013W, strain DEP1, stronger effect = lower value 1.02 | locus YAL021C, strain ccr4, stronger effect = lower value 0.99 | locus YAL026C, strain drs2, stronger effect = lower value 1 | locus YAL030W, strain snc1, stronger effect = lower value 0.996 | locus YBL061C, strain skt5, stronger effect = lower value 0.98 | locus YBR009C, strain hhf1, stronger effect = lower value 0.992 | locus YBR021W, strain FUR4, stronger effect = lower value 0.946 | locus YBR023C, strain chs3, stronger effect = lower value 0.993 | locus YBR171W, strain sec66, stronger effect = lower value 1 | locus YBR229C, strain ROT2, stronger effect = lower value 1.01 | locus YBR231C, strain swc5, stronger effect = lower value 0.987 | locus YBR279W, strain paf1, stronger effect = lower value 0.991 | locus YCL011C, strain gbp2, stronger effect = lower value 1.02 | locus YCL016C, strain dcc1, stronger effect = lower value 0.968 | locus YCL029C, strain bik1, stronger effect = lower value 1 | locus YCL061C, strain MRC1, stronger effect = lower value 1.01 | locus YCL069W, strain vba3, stronger effect = lower value 1.01 | locus YCR088W, strain abp1, stronger effect = lower value 1.01 | locus YDL005C, strain med2, stronger effect = lower value 1 | locus YDL035C, strain GPR1, stronger effect = lower value 1.01 | locus YDL040C, strain nat1, stronger effect = lower value 0.988 | locus YDL074C, strain BRE1, stronger effect = lower value 1.12 | locus YDL101C, strain DUN1, stronger effect = lower value 1.01 | locus YDL134C, strain PPH21, stronger effect = lower value 1.01 | locus YDL185W, strain tfp1, stronger effect = lower value 1.01 | locus YDL192W, strain arf1, stronger effect = lower value 1.01 | locus YDR001C, strain nth1, stronger effect = lower value 1 | locus YDR069C, strain doa4, stronger effect = lower value 0.998 | locus YDR101C, strain arx1, stronger effect = lower value 0.992 | locus YDR137W, strain rgp1, stronger effect = lower value 1.01 | locus YDR150W, strain NUM1, stronger effect = lower value 1.02 | locus YDR159W, strain sac3, stronger effect = lower value 0.928 | locus YDR162C, strain NBP2, stronger effect = lower value 1.01 | locus YDR195W, strain ref2 0.954 | locus YDR297W, strain sur2, stronger effect = lower value 0.997 | locus YDR318W, strain mcm21, stronger effect = lower value 0.987 | locus YDR334W, strain swr1, stronger effect = lower value 0.997 | locus YDR335W, strain msn5, stronger effect = lower value 1.02 | locus YDR388W, stronger effect = lower value 0.997 | locus YDR392W, strain spt3, stronger effect = lower value 0.884 | locus YDR502C, strain sam2, stronger effect = lower value 0.999 | locus YEL003W, strain gim4, stronger effect = lower value 0.991 | locus YEL037C, strain rad23, stronger effect = lower value 1.02 | locus YEL061C, strain CIN8 (second series), stronger effect = lower value 1 | locus YEL061C, strain CIN8, stronger effect = lower value 1.01 | locus YER015W, strain faa2, stronger effect = lower value 0.991 | locus YER016W, strain bim1, stronger effect = lower value 0.975 | locus YER110C, stronger effect = lower value 0.998 | locus YER111C, strain swi4, stronger effect = lower value 0.999 | locus YER155C, strain BEM2 (second series), stronger effect = lower value 0.983 | locus YER155C, strain BEM2, stronger effect = lower value 0.966 | locus YER167W, strain BCK2, stronger effect = lower value 1.01 | locus YFR010W, strain ubp6, stronger effect = lower value 1.01 | locus YGL078C, strain dbp3, stronger effect = lower value 1 | locus YGL086W, strain mad1, stronger effect = lower value 0.997 | locus YGL167C, strain pmr1, stronger effect = lower value 0.988 | locus YGL173C, strain kem1, stronger effect = lower value 0.98 | locus YGL227W, strain vid30, stronger effect = lower value 1.01 | locus YGL240W, strain doc1, stronger effect = lower value 0.953 | locus YGL248W, strain PDE1, stronger effect = lower value 1.01 | locus YGL253W, strain hxk2, stronger effect = lower value 1.02 | locus YGR078C, strain PAC10, stronger effect = lower value 1.03 | locus YGR135W, strain pre9, stronger effect = lower value 0.996 | locus YGR229C, strain SMI1, stronger effect = lower value 1.02 | locus YGR252W, strain gcn5, stronger effect = lower value 0.97 | locus YHR013C, strain ard1, stronger effect = lower value 0.956 | locus YHR027C, strain rpn1, stronger effect = lower value 1 | locus YHR030C, strain SLT2, stronger effect = lower value 1.01 and 0.993 | locus YHR079C, strain IRE1 (second series), stronger effect = lower value 0.989 | locus YHR079C, strain IRE1, stronger effect = lower value 0.989 | locus YHR094C, strain hxt1, stronger effect = lower value 0.994 | locus YHR129C, strain ARP1, stronger effect = lower value 1.01 | locus YHR142W, strain chs7, stronger effect = lower value 1.02 | locus YHR200W, strain rpn10, stronger effect = lower value 0.995 | locus YIL066C, strain RNR3, stronger effect = lower value 1.02 | locus YIL073C, strain SPO22, stronger effect = lower value 1.05 | locus YIL125W, strain kgd1, stronger effect = lower value 0.998 | locus YIR030C, strain dcg1, stronger effect = lower value 1.01 | locus YJL092W, strain hpr5, stronger effect = lower value 1 | locus YJL095W, strain BCK1 (second series), stronger effect = lower value 1 | locus YJL095W, strain BCK1, stronger effect = lower value 1.01 and 0.992 | locus YJL115W, strain asf1, stronger effect = lower value 0.993 | locus YJL129C, strain trk1, stronger effect = lower value 1.01 | locus YJL134W, strain LCB3, stronger effect = lower value 1.01 | locus YJL154C, strain vps35, stronger effect = lower value 0.999 | locus YJL164C, strain tpk1, stronger effect = lower value 0.994 | locus YJL166W, strain qcr8, stronger effect = lower value 0.996 | locus YJL168C, strain set2, stronger effect = lower value 0.993 | locus YJL187C, strain SWE1 (second series), stronger effect = lower value 1.02 | locus YJL187C, strain SWE1, stronger effect = lower value 0.976 | locus YJR043C, strain POL32, stronger effect = lower value 0.997 | locus YJR066W, strain TOR1, stronger effect = lower value 0.947
